{"source": "PubChem BioAssay (NCATS)", "note": "“And” between values parts separate entries of the source, which are not always exact repeats. Equal values may be shown once. Results filed as inconclusive are left out. The source holds several records for some structures; these can differ, active in one and inactive in another. The source made the active and inactive calls. Calls come from the whole dose curve; as a rule, active = well fitted cell-killing curve with a large enough effect; inconclusive = small, poorly fitted or top-dose-only effect, or effect the other way; inactive = no such curve, though single readings can be large or run the other way. Potency is the fitted concentration of half-maximal effect."}
{"test": "Viability qHTS for spleen associated tyrosine kinase inhibitor (SYKi) naive MV4-11 cells (AID 1963823); note: nearly all actives have a fitted effect of over 40% in size", "conditions": "MV4-11 AML viability, CellTiter-Glo luminescence, 72 h; series mostly up to 45 µM; viability (% of control): at the top concentration", "how_it_was_run": "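In this viability screen, compounds acted on SYK inhibitor naive MV4-11 cells for three days (72 hr, 37 C). Remaining viable cells were measured by CellTiter-Glo luminescence following a 10 min room-temperature development.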"}
{"smiles": "CNC(=O)c1cc(Oc2ccc(NC(=O)Nc3ccc(Cl)c(C(F)(F)F)c3)c(F)c2)ccn1", "Potency": "0.296 µM (active)"}
{"smiles": "O=C(N[C@@H](c1ccccc1)[C@@H]1CCCCN1)c1cccc(C(F)(F)F)c1Cl", "Potency": "16.6 µM (active)"}
{"smiles": "O=S(=O)(O)CCS", "viability (% of control)": "74.2% (inactive)"}
{"smiles": "CCN(c1ccccc1)c1cc(NC)[n+](C)c(C)n1", "Potency": "18.6 µM (active)"}
{"smiles": "CCn1c(C(=O)N(C2CC2)C2CC2)cc2c3c(ncn3C)c(Nc3cc(C)n(C)n3)nc21", "Potency": "1.03 µM (active) and 1.48 µM (active)"}
{"test": "Viability qHTS for spleen associated tyrosine kinase inhibitor (SYKi) drug resistant MV4-11 cells (AID 1963824); note: nearly all actives have a fitted effect of over 35% in size", "conditions": "SYKi-resistant MV4-11 viability, CellTiter-Glo, 72 h; series mostly up to 45 µM; viability, % of control: at the top concentration", "how_it_was_run": "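SYK inhibitor-resistant MV4-11 AML cells, 500 per well, added to predispensed compounds and incubated 72 hr at 37 C, 5% CO2. Viability measured by CellTiter-Glo luminescence after 10 min at room temperature.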"}
{"smiles": "Cn1c(=O)n(-c2ccc(C(C)(C)C#N)cc2)c2c3cc(-c4cnc5ccccc5c4)ccc3ncc21", "Potency": "164 nM (active) and 60.5 nM (active)"}
{"smiles": "CCN(CC)Cc1ccc2cc(COC(=O)Nc3ccc(C(=O)NO)cc3)ccc2c1", "Potency": "206 nM (active) and 372 nM (active)"}
{"smiles": "CCCCCCCCCCCCc1ccc(S(=O)(=O)Nc2nncs2)cc1", "viability, % of control": "71.9% (inactive)"}
{"smiles": "O=C(Nc1cn[nH]c1-c1nc2ccc(CN3CCOCC3)cc2[nH]1)NC1CC1", "Potency": "73.1 nM (active) and 51.7 nM (active) and 132 nM (active)"}
{"smiles": "Cc1ccc2nc(NCCN)c3ncc(C)n3c2c1", "Potency": "4.61 µM (active) and 2.63 µM (active)"}
{"smiles": "Cn1cc(C[C@@H](N)C(=O)O)c2ccccc21", "viability, % of control": "75.4% [at 9.25 µM] (inactive)"}
{"smiles": "COc1cc(C)c(Sc2cnc(NC(=O)c3ccc(CNC(C)C(C)(C)C)cc3)s2)cc1C(=O)N1CCN(C(C)=O)CC1", "note": "(stereo not given)", "Potency": "3.32 µM (active)"}
{"smiles": "Cc1ccn(-c2ccc(-c3ncco3)cc2)c(=O)c1-c1ccc2nc(N)ncc2c1", "Potency": "2.31 µM (active)"}
{"smiles": "C[C@@H]1C[C@H]2[C@@H]3CCC4=CC(=O)C=C[C@]4(C)[C@@]3(Cl)[C@@H](O)C[C@]2(C)[C@@]1(OC(=O)c1ccco1)C(=O)CCl", "Potency": "8.41 µM (active) and 4.68 µM (active)"}
{"smiles": "COCCNCCCn1c(C(=O)CF)c(-c2ccc(C)cc2)c2c(N)ncnc21", "Potency": "6.61 µM (active)"}
{"smiles": "COc1ncc(-c2ccc3c(Nc4cc(Oc5cc(F)cc(F)c5)cc(C(=O)O)c4)c(S(=O)(=O)NC4CC4)cnc3c2)c(OC)n1", "viability, % of control": "77.8% (inactive)"}
{"smiles": "CC(C)(C)C(=O)OCOP(=O)(COCCn1cnc2c(N)ncnc21)OCOC(=O)C(C)(C)C", "Potency": "944 nM (active) and 411 nM (active)"}
{"smiles": "C=CC(=O)Nc1cccc(Oc2nc(Nc3ccc(N4CCN(C)CC4)cc3)ncc2Cl)c1", "Potency": "517 nM (active) and 525 nM (active)"}
{"smiles": "O=C(c1ccc(F)cc1)C1CCN(CCn2c(=O)[nH]c3ccccc3c2=O)CC1", "Potency": "16.8 µM (active)"}
{"smiles": "NS(=O)(=O)c1ccc(Nc2nc(OCC3CCCCC3)c3[nH]cnc3n2)cc1", "Potency": "0.651 µM (active)"}
{"smiles": "Cc1cnc(NC(=O)Nc2cc(Br)c(C)cc2OC[C@@H]2CNCCO2)cn1", "Potency": "1.18 µM (active)"}
{"smiles": "Cc1ccc(C(=O)Nc2cccc(C(F)(F)F)c2)cc1Nc1nc(-c2cccnc2)nc2c1cnn2C", "Potency": "6.61 µM (active)"}
{"smiles": "NCCc1ccc(O)c(O)c1", "Potency": "inactive and 18.6 µM (active)"}
{"smiles": "COc1cc2ncnc(-n3nc(-c4ccccn4)nc3N)c2cc1OC", "Potency": "2.63 µM (active)"}
{"smiles": "CC(C)c1ccc2c(c1)c(SC(C)(C)C)c(CC(C)(C)C(=O)O)n2Cc1ccc(Cl)cc1", "Potency": "10.5 µM (active)"}
{"smiles": "CCN(CCO)CCCOc1ccc2c(Nc3cc(CC(=O)Nc4cccc(F)c4)[nH]n3)ncnc2c1", "Potency": "0.186 µM (active)"}
{"smiles": "Clc1ccccc1C(c1ccccc1)(c1ccccc1)n1ccnc1", "Potency": "5.25 µM (active)"}
{"smiles": "CN[C@@H](C)[C@H]1[C@H](O)C[C@@]2(C)[C@@H]3CC[C@H]4C(C)(C)[C@@H](NC)CC[C@@]45C[C@@]35CC[C@]12C", "viability, % of control": "80.2% [at 9.25 µM] (inactive)"}
{"smiles": "CCC(c1ccc(O)cc1)C(CC)c1ccc(O)cc1", "note": "(stereo not given)", "Potency": "26.3 µM (active)"}
{"smiles": "Cc1ccc(C(=O)c2cc(O)c(O)c([N+](=O)[O-])c2)cc1", "Potency": "23.5 µM (active)"}
{"smiles": "CCOC(=O)[C@@H](N)CCC(=O)N[C@@H](CSCc1ccccc1)C(=O)N[C@@H](C(=O)OCC)c1ccccc1", "Potency": "5.9 µM (active)"}
{"smiles": "CC(C)(C)c1cc(C(C)(C)C)c(NC(=O)c2c[nH]c3ccccc3c2=O)cc1O", "Potency": "7.42 µM (active)"}
{"smiles": "NC(=O)NO", "viability, % of control": "89.9% (inactive)"}
{"smiles": "Nc1ccccc1NC(=O)c1ccc(CNC(=O)OCc2cccnc2)cc1", "Potency": "366 nM (active) and 468 nM (active)"}
{"smiles": "COc1cccc(OC)c1-c1cc(C(=O)NC2(C(=O)O)C3CC4CC(C3)CC2C4)nn1-c1ccnc2cc(Cl)ccc12", "note": "(stereo not given)", "Potency": "5.9 µM (active)"}
{"smiles": "Cc1cn(CCN2CCN(c3ccccc3-c3cc(C#N)cc(C(=O)NCCCN4CCCC4)c3)CC2)c2ccccc12", "Potency": "3.66 µM (active) and 3.32 µM (active)"}
{"smiles": "CCCCCN(CCC12CC3CC(CC(C3)C1)C2)C(=O)NCCCc1ccncc1", "Potency": "7.42 µM (active)"}
{"smiles": "COC(=O)N[C@H](C(=O)N[C@@H](Cc1ccccc1)[C@@H](O)CN(Cc1ccc(-c2ccccn2)cc1)NC(=O)[C@@H](NC(=O)OC)C(C)(C)C)C(C)(C)C", "viability, % of control": "99.2% (inactive)"}
{"smiles": "Nc1c2c(nc3ccccc13)CCCC2", "Potency": "inactive and 18.6 µM (active)"}
{"smiles": "NS(=O)(=O)c1cccc2c1C(=O)c1cccc(O)c1C2=O", "Potency": "0.468 µM (active)"}
{"smiles": "CNC(=O)c1cc(Oc2ccc(NC(=O)Nc3ccc(Cl)c(C(F)(F)F)c3)c(F)c2)ccn1", "Potency": "291 nM (active) and 590 nM (active)"}
{"smiles": "O=C(N[C@@H](c1ccccc1)[C@@H]1CCCCN1)c1cccc(C(F)(F)F)c1Cl", "Potency": "16.6 µM (active)"}
{"smiles": "O=S(=O)(O)CCS", "Potency": "inactive"}
{"smiles": "CCN(c1ccccc1)c1cc(NC)[n+](C)c(C)n1", "Potency": "18.6 µM (active)"}
{"smiles": "CCn1c(C(=O)N(C2CC2)C2CC2)cc2c3c(ncn3C)c(Nc3cc(C)n(C)n3)nc21", "Potency": "2.31 µM (active) and 3.72 µM (active)"}
